From PubChem BioAssay (NCATS)
“And” between values parts separate entries of the source, which are not always exact repeats. Identical values can stand only once. Unmarked numbers belong to inactive results. Inconclusive results are not listed. Where a call stands in place of a potency, no number is given. The source made the active and inactive calls. Unless noted, the call rests on the fitted dose curve; in most records, active means well fitted curve in the direction sought with a large enough effect; inconclusive means small, poorly fitted or top-dose-only effect, or another doubt; inactive means no such curve, though single readings can be large; an effect the other way counts as inactive or inconclusive.

What was measured:
[1] = qHTS assay for environmental chemicals that activate the Aryl hydrocarbon Receptor (AhR) signaling pathway (AID 651777); details: 1A2-DRE human hepatoma cells, luciferase, 24 h; activation: hits give high values; further: nearly all actives have a fitted effect of over 15% in size
How it was run: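 Concentration–response screening used 1,200 1A2-DRE cells per well, 24 hr compound exposure (37 C, 5% CO2), and One-Glo luminescence as the AhR-driven CYP1A2 reporter signal.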

[2] = target: Peroxisome proliferator-activated receptor alpha (Homo sapiens) (UniProt Q07869); assay: qHTS assay for small molecule agonists of the peroxisome proliferator-activated receptor alpha (PPARalpha) signaling pathway (AID 651778); details: PathHunter PPARalpha complementation, chemiluminescence, 6 h; max response: hits give high values
Peroxisome proliferator-activated receptor alpha (Homo sapiens), sequence (Q07869 whole entry, looked up): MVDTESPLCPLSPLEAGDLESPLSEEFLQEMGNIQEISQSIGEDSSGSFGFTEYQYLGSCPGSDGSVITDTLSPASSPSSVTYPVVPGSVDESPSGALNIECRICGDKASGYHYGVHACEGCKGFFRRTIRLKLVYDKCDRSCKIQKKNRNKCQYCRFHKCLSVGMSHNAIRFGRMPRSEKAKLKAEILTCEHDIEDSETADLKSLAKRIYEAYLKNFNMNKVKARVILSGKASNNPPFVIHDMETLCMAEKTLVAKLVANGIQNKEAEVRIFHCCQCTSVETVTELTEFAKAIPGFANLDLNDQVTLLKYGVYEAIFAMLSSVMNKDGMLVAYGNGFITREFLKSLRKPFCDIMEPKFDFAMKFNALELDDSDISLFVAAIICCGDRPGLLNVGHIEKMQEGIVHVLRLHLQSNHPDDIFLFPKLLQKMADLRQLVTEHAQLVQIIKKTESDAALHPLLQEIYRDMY
How it was run: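 Cells plated at 2,000/well and held overnight at 37 C, 5% CO2, then compound added by pin tool for 6 hr; after PathHunter detection reagent and 60 min at room temperature, chemiluminescence from enzyme complementation was read.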

[3] = target: Nuclear receptor ROR-gamma (Homo sapiens) (UniProt P51449); assay: qHTS assay for small molecule antagonists of the retinoid-related orphan receptor gamma (ROR-gamma) signaling pathway (AID 651802); further: nearly all actives have a fitted effect of over 60% in size; further: potency means the concentration at half of the fitted maximal effect
Nuclear receptor ROR-gamma (Homo sapiens), sequence (P51449 whole entry, looked up): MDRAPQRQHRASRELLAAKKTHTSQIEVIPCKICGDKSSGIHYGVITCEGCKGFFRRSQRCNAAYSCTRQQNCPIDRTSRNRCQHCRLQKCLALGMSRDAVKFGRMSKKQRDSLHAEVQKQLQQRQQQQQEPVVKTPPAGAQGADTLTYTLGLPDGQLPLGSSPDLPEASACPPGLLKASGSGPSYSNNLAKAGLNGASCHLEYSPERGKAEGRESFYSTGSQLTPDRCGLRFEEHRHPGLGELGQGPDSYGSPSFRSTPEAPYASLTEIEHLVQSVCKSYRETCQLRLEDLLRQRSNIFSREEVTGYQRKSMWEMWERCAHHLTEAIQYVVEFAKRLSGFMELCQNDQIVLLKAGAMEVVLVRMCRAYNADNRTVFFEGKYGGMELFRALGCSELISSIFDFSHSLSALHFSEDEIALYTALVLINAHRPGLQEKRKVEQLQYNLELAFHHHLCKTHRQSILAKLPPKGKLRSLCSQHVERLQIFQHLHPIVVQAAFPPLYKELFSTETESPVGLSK
How it was run: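 Steps: cells dispensed; compound or DMSO transferred by pin tool; doxycycline added to induce the ROR response element-driven luciferase; plates held 16hr at 37C; ONE-Glo added and luminescence measured.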

[4] = target: Arylsulfatase A (Homo sapiens) (UniProt P15289); assay: qHTS screen for enhancers of Arylsulfatase A (ASA1): LOPAC Validation Assay (AID 720538)
Arylsulfatase A (Homo sapiens), sequence (P15289 whole entry, looked up): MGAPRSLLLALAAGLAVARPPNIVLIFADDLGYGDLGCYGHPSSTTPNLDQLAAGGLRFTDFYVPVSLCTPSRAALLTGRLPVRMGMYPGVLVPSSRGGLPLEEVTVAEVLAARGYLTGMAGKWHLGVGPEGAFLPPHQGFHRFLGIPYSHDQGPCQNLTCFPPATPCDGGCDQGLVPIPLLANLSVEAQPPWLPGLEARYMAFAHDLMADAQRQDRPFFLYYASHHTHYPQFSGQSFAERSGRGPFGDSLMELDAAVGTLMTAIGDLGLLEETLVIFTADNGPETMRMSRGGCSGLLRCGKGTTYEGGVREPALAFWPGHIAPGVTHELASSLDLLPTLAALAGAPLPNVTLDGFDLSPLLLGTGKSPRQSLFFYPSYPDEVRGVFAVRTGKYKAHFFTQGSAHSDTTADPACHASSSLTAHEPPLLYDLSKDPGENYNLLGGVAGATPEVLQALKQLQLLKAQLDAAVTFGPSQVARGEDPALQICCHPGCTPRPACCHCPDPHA
How it was run: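 SV40-transformed skin fibroblasts from an MLD patient (ASA-I179S) were treated with compounds for 48h at 37 degree C, then lysed with 0.5mM pNCS final substrate for 14h at room temperature; NaOH stop, fluorescence read (Ex=525 nm; Em=598 nm).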

[5] = qHTS for compounds that reverse cellular toxicity of Amyloid beta (A-beta) peptide in yeast: LOPAC Validation Assay (AID 720559)
How it was run: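 Yeast cells expressing toxic A-beta were combined with pinned compounds in growth medium and incubated 48 hr at 30 C. Growth was read as absorbance at 600 nm and normalized to DMSO and to an equimolar FeCl3/clioquinol positive control.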

[6] = qHTS for Activators of Parkin Expression: LOPAC Validation Assay (NLuc Reporter) (AID 720572)
How it was run: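 Cells harboring the Parkin-promoter coincidence reporter were treated for 24 h at seven concentrations. NLuc output was measured sequentially after the FLuc channel and scaled between DMSO and positive control values.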

[7] = qHTS for Activators of Parkin Expression: LOPAC Validation Assay (FLuc Reporter) (AID 720573)
How it was run: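 Neuronal cell line stably carrying FLuc/NLuc coincidence reporter under Parkin promoter; cells plated 24 h, then compounds added in 7-point dose response for 24 h at 37 C. FLuc luminescence read; normalized to DMSO and positive control (100%).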

[8] = qHTS assay for small molecule agonists of the antioxidant response element (ARE) signaling pathway measured by Nrf2-dependant transcriptional activity (AID 720636; active means well fitted curve in the direction sought with a large enough effect in the repeat runs; an effect the other way counts as inactive or inconclusive;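 further: HepG2 cells with an ARE-driven luciferase reporter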)
How it was run: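 Attachment 6 hr at 37 C, then compound versus DMSO vehicle for 16 hr in ARE-luc HepG2 cells (1% dialyzed FBS); luminescence recorded 30 min after ONE-Glo addition at room temperature.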

[9] = qHTS assay for small molecule antagonists of the retinoid-related orphan receptor gamma (ROR-gamma) signaling pathway - cell viability counter screen (AID 720652; active means well fitted curve in the direction sought with a large enough effect in the repeat runs; an effect the other way counts as inactive or inconclusive;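 further: compound exposure lasted 16 hr before ATP read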; further: potency means the concentration at half of the fitted maximal effect)
How it was run: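 Steps: seed CHO cells bearing TET-inducible ROR and ROR response element-luciferase; rest 5 hr at 37 C; add compound, then doxycycline; incubate 16 hr; add CellTiter-Glo and read luminescence as ATP-based viability.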

[10] = qHTS assay for small molecule agonists of the antioxidant response element (ARE) signaling pathway measured by Nrf2-dependant transcriptional activity - cell viability counter screen (AID 720653; active means well fitted curve in the direction sought with a large enough effect in the repeat runs; an effect the other way counts as inactive or inconclusive); details: ARE-bla HepG2 viability, CellTiter-Glo ATP luminescence, 16 h; max response: hits give low values
How it was run: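 ARE-bla HepG2 cells (2,000/well) rested 5 hrs at 37C/5% CO2, then exposed to compounds in DMSO for 16 hrs. Viability was read in the same wells as intracellular ATP by luminescence, 30 min at room temperature after reagent addition.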

[11] = target: T1, Hexokinase-4 (Homo sapiens) + Glucokinase regulatory protein (Homo sapiens) (UniProt P35557+Q14397); assay: qHTS assay for inhibitors of recombinant human GCK-GKRP interaction: Diaphorase-coupled assay (AID 743205)
T1 sequence (P35557 whole entry, looked up): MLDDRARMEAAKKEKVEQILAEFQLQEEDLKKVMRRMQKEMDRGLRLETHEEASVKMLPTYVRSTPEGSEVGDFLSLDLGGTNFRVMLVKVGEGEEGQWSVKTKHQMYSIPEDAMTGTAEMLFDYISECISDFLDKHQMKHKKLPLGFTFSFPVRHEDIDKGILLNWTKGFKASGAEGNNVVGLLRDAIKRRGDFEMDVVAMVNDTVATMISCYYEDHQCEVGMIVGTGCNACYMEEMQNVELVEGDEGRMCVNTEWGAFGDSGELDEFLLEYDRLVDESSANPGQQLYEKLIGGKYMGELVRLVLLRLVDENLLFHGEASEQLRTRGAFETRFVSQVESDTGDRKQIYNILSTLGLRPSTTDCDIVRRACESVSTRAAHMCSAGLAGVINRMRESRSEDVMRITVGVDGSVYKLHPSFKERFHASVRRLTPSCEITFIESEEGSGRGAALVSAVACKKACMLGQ
T1 sequence (Q14397 whole entry, looked up): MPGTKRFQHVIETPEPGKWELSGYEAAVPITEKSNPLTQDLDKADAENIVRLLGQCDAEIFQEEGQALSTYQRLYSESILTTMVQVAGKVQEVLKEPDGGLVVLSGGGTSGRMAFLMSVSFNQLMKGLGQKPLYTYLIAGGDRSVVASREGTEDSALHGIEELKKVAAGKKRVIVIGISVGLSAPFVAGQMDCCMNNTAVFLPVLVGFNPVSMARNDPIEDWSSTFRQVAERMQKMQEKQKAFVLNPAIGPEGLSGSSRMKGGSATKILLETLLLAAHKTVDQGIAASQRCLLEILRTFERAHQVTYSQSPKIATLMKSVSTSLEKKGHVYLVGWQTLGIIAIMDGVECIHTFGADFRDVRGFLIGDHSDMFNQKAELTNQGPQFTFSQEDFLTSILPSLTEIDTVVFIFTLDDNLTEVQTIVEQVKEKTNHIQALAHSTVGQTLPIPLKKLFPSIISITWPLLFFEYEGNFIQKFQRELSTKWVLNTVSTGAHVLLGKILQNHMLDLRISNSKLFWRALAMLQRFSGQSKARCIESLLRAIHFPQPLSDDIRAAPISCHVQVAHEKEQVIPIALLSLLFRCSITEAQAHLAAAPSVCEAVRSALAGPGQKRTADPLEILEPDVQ
How it was run: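 GST-GCK (10 nM) with FLAG-GKRP (10 nM), 5 mM glucose and 0.4 mM ATP in pH 7.6 Hepes; compounds preincubated 20 min with substrate. G6PDH/diaphorase coupling converts resazurin to resorufin, read kinetically (ex 525/em 590 nm) for 30 min.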

[12] = target: T1, Hexokinase-4 (Homo sapiens) + Glucokinase regulatory protein (Homo sapiens); assay: qHTS assay for inhibitors of recombinant human GCK-GKRP interaction: ADP-Glo assay (AID 743206)
How it was run: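 Pin-transferred compounds meet a 15 nM GST-GCK/15 nM FLAG-GKRP/2 uM S6P mix (dispense concentrations). ATP is then added to 0.4 mM final with 5 mM glucose, and the reaction runs 60 min at room temperature. ADP is quantified luminescently.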

[13] = target: T1, Hexokinase-4 (Homo sapiens) + Glucokinase regulatory protein (Homo sapiens); assay: qHTS assay for inhibitors of recombinant human GCK-GKRP interaction: HTRF assay (AID 743207)
How it was run: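 GST-GCK and FLAG-GKRP (5 nM each) were combined with 2 uM S6P in pH 7.1 Hepes/MgCl2/KCl/DTT buffer, then compound and anti-FLAG XL665/anti-GST K antibodies were added. After 60 min at room temperature, HTRF 665/615 nm emission was read.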

[14] = qHTS Assay for Identifying Gametocytocidal Compounds (AID 743244); further: potency means the concentration at half of the fitted maximal effect;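 on max response: actives lower the fluorescent signal which means gametocytes are killed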; details: P. falciparum 3D7 stage III-V gametocytes, alamarBlue, 72 h; max response: hits give low values
How it was run: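 Using 20,000 stage III–V 3D7 gametocytes per well, compounds were incubated 72 h under 37 °C/5% CO2. Viability was then assessed by 24 h alamarBlue reduction, measured fluorometrically at 525/598 nm.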

[15] = qHTS assay for cell viability of HEK293 cells (AID 743288); details: ATP luminescence (CellTiter-Glo), 18 h; max response: hits give low values; further: nearly all actives have a fitted effect of over 50% in size; further: potency means the concentration at half of the fitted maximal effect
How it was run: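 After 18 h compound exposure at 37 C, parental HEK293 cells (2,000/well) are lysed with CellTiter-Glo and luminescence is read following 30 min at room temperature.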

[16] = qHTS assay for cell viability of the p53RE-bla HCT-116 cell line (AID 743292); further: nearly all actives have a fitted effect of over 55% in size
How it was run: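 Compound-exposed HCT-116 (p53RE-bla) cells, 4,000 per well, were kept 16 h at 37 C following a 5 h preincubation. Cell number was estimated from total ATP by CellTiter-Glo luminescence read after 30 min at room temperature.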

[17] = qHTS for small molecule inhibitors of Yes1 kinase: Counter Assay (AID 686950);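 further: no kinase present so only ADP-Glo detection of a fixed ADP amount is tested; luminescence from ADP-Glo reporting ADP in a fixed ATP and ADP mixture; series mostly up to about 77 µM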
How it was run: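 Measuring interference with ADP-Glo, the assay ran 60 min at room temperature on an ATP/ADP mix lacking enzyme. Values were normalized to ATP-plus-ADP (maximum) and ATP-only (minimum) DMSO controls.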

[18] = target: Tyrosine-protein kinase Yes (Homo sapiens) (UniProt P07947); assay: qHTS for small molecule inhibitors of Yes1 kinase: Primary Screen (AID 686947); further: nearly all actives have a fitted effect of over 60% in size
Tyrosine-protein kinase Yes (Homo sapiens), sequence (P07947 whole entry, looked up): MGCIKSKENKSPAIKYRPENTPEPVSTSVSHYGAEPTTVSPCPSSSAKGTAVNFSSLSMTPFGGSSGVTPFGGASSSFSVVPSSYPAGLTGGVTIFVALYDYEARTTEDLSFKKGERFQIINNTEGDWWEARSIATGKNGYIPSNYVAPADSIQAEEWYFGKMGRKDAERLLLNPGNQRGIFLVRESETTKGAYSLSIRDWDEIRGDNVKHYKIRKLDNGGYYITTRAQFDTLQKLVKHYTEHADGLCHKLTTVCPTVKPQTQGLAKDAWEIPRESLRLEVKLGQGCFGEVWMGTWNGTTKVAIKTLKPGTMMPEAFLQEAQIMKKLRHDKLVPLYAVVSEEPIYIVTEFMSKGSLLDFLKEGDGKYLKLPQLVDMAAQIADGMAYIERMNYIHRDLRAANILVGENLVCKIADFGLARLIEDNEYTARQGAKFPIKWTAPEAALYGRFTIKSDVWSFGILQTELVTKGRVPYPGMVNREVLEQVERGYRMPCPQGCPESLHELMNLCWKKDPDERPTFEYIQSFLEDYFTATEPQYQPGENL
How it was run: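 ADP-Glo luminescence reports ADP formed by 4 nM Yes1 phosphorylating poly(E4Y) (0.3 mg/mL) with 0.1 mM ATP for 60 min at room temperature, following 20 min compound preincubation; normalised between DMSO wells with and without enzyme.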

| SMILES | activation [1] | max response [2] | Potency [3] | Potency [4] | outcome [5] | outcome [6] | Potency [7] | outcome [8] | Potency [9] | max response [10] | Potency [11] | Potency [12] | Potency [13] | max response [14] | max response [15] | Potency [16] | Potency [14] | outcome [17] | Potency [18] | Potency [15] |
| --- | --- | --- | --- | --- | --- | --- | --- | --- | --- | --- | --- | --- | --- | --- | --- | --- | --- | --- | --- | --- |
| Clc1ccc(C(c2ccccc2Cl)C(Cl)Cl)cc1 (configuration not stated) | 2.12% and 0.378% | 18.7% | 33.5 µM (active) | inactive | inactive | inactive | inactive | inactive | 59.6 µM (active) | -18.3% and -6.45% | inactive | inactive | inactive | -1.64% and 6.44% |  |  |  |  |  |  |
| COc1cc2c(c(OC)c1OC)-c1ccc(OC)c(=O)cc1[C@@H](NC(C)=O)CC2 | -0.775% and -1.98% and -0.55% | -2.35% and 0.0679% and 8.6% |  | inactive | inactive | inactive | inactive | inactive | inactive | -19.8% and 13.5% and -10.8% | inactive | inactive | inactive | -10.9% and -1.99% | -13.3% and -14.4% and -4% | inactive |  |  |  |  |
| Nc1c2c(nc3ccccc13)CCCC2 | 11.6% | -6.35% | inactive | inactive | inactive | inactive | inactive | inactive | inactive | -10.2% | inactive | inactive | inactive |  | -20.1% | inactive | 8.91 µM (active) |  |  |  |
| Cc1cn([C@H]2C[C@H](N=[N+]=[N-])[C@@H](CO)O2)c(=O)[nH]c1=O | -0.858% and 1.65% | 0.0124% and -0.27% | inactive | inactive | inactive | inactive | inactive | inactive | inactive | -2.6% | inactive | inactive | inactive | 21.9% and 0.942% and 16% | -21.7% | inactive |  | inactive |  |  |
| COc1ccc(CCN(C)CCCC(C#N)(c2ccc(OC)c(OC)c2)C(C)C)cc1OC (configuration not stated) |  |  |  | inactive |  | inactive | inactive | inactive | inactive | -18% | inactive | inactive | inactive |  | 0.749% | inactive |  | inactive | inactive |  |
| CC(COc1ccccc1)N(CCCl)Cc1ccccc1 (configuration not stated) |  | -4.85% and -2.28% |  |  |  |  |  | inactive |  |  | inactive | inactive | inactive |  |  | inactive |  |  |  | 35.5 µM (active) |
